According to PubChem BioAssay (NCI):
This is part of a sample that, as a whole, favours compounds with a hit. Of some 79,000 tested, about 15% had one in any assay. No stated cut-off is given here; in the data, active means growth inhibition above about 70%; inactive means the rest.

Experiments:
[1] = NCI Yeast Anticancer Drug Screen. Data for the wt2 strain (AID 169);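 further: 0% = growth of vehicle-treated yeast cultures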; settings: S. cerevisiae wt2 strain growth inhibition, stronger effect = higher value
Method in brief: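 The panel's yeast strains carry defined changes in DNA repair or cell cycle genes. Each strain is grown with compound, and growth loss is scored relative to vehicle.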

[2] = NCI Yeast Anticancer Drug Screen. Data for the mlh1 strain (AID 171);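 further: 0% = growth of vehicle-treated control cultures of the same strain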; settings: S. cerevisiae mlh1 strain growth inhibition, stronger effect = higher value
Method in brief: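 Inhibition values reflect reduced yeast growth in the presence of compound, referenced to vehicle controls, using a strain chosen for its alteration in DNA repair or cell cycle control.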

[3] = NCI Yeast Anticancer Drug Screen. Data for the sgs1 strain (AID 173);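 further: 0% = growth of vehicle-only control cultures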; settings: S. cerevisiae sgs1 mutant, stronger effect = higher value
Method in brief: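 Vehicle-treated cultures served as reference for growth inhibition of a yeast strain altered in DNA damage repair or cell cycle control after compound exposure.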

[4] = NCI Yeast Anticancer Drug Screen. Data for the mlh1 rad18 strain (AID 175); settings: S. cerevisiae mlh1 rad18 strain growth inhibition, stronger effect = higher value
Method in brief: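 Inhibition values reflect reduced growth of mutant yeast versus vehicle-treated controls following compound exposure; the mutations affect DNA damage repair.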

[5] = NCI Yeast Anticancer Drug Screen. Data for the rad18 strain (AID 177); settings: S. cerevisiae rad18 mutant growth inhibition, stronger effect = higher value
Method in brief: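 Steps: expose repair-mutant yeast to compound; measure growth; express as inhibition relative to vehicle control.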

Measured: growth inhibition

O=C(Nc1ccccc1)OCCc1ccc(Cl)c(Cl)c1
inactive: [1]; at 1.2 µM -7% | [1]; at 3.7 µM -6% | [1]; at 11.0 µM 5% | [1]; at 33.0 µM 24% | [1]; at 100.0 µM 8% | [2]; at 1.2 µM -3% | [2]; at 3.7 µM 2% | [2]; at 11.0 µM 22% | [2]; at 33.0 µM 46% | [2]; at 100.0 µM 46% | [3]; at 1.2 µM -19% | [3]; at 3.7 µM -9% | [3]; at 11.0 µM 2% | [3]; at 33.0 µM 22% | [3]; at 100.0 µM 47% | [4]; at 5.0 µM (retest, dose inferred, filed as 0.5) 1% | [4]; at 50.0 µM (retest, dose inferred, filed as 5.0) 60% | [4]; at 50.0 µM 58.9% | [5]; at 1.2 µM -4% | [5]; at 3.7 µM 7% | [5]; at 11.0 µM 17% | [5]; at 33.0 µM 45% | [5]; at 100.0 µM 53%
